# The list is not random: actives were taken first. Their share in the collection is about 13%.
# MARV entry inh: inhibitors of Marburg virus binding or cell entry; Marburg virus pseudotyped entry inhibition, cell reporter; Potency, µM (series often up to 37.8 µM), inactives show top-dose activity change, negative = inhibition, actives largely listed as inhibitors; actives 1.8% (n = 300,000); AID 540276; calls by dose curve; tested in HEK293 cells; also: potency is read from the fitted curve at half-maximal effect; % is scaled to controls: 0 for no effect and ±100 for the full control effect
# Shiga inhibitor: Shiga toxin inhibition. actives 9.2% (n = 290,000). Vero cells, Shiga toxin protein synthesis inhibition reporter. AID 2315. inhibition, % at 38.7 µM; in the data active = inhibition mostly above about 28%, no sharp cut-off; inactive = mostly below about 43%; also: 0% is about no effect
# HCV inhibitor: HCV inhibition | Huh7.5.1 HCVcc-Cre infection, luciferase reporter, 44 h | Potency, µM (highest dose often 41.8 µM), for the others: at the highest dose activity change, negative = inhibition, usual class: inhibitors | actives 3.4% (n = 340,000) | AID 651820; active = well fitted inhibition curve with a large enough effect; inconclusive = small, poorly fitted or top-dose-only effect, or another doubt; inactive = no such curve, though single readings can be large or run the other way; also: potency is read from the fitted curve at half-maximal effect; % is scaled to controls: 0 for no effect and ±100 for the full control effect
#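 A cell-based infection assay in which seeded cells (1,000 per well) receive test compound after 4 h, are inoculated with HCVcc-Cre at approximately 0.5 moi, and are incubated 44 h before luminescence detection.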
# Cycloheximide cs: counter-screen hit for Shiga toxin inhibitors, cycloheximide | cell reporter, cycloheximide protein synthesis inhibition counterscreen | max response, % | actives 12% (n = 300,000); in the data active = max response mostly above about 13%, no sharp cut-off; inactive = mostly below about 14%; also: read at 38.3 µM for the half of the compounds with a filed dose; 0% is about no effect
# LASV entry inh: blocks Lassa virus binding to or entry into cells; Potency, µM (highest dose often 37.9 µM), for the others: at the top dose activity change, negative = inhibition, hits mostly inhibitors; Lassa virus pseudotype entry inhibition, cell reporter; actives 1.2% (n = 300,000); AID 540256; calls by dose curve; tested in HEK293 cells; also: potency is read from the fitted curve at half-maximal effect; % is scaled to controls: 0 for no effect and ±100 for the full control effect; nearly all actives have a fitted effect of over 50% in size
# FMDV inh: antivirals against foot and mouth disease virus; FMDV antiviral cell-based qHTS; Potency, µM (series often up to 57.9 µM), for inactives: at the highest dose activity change, negative = inhibition, usual class: inhibitors; actives 1.2% (n = 410,000); calls by dose curve; tested in HEK293T cells; also: read-out not given here; potency is read from the fitted curve at half-maximal effect; % is scaled to controls: 0 for no effect and ±100 for the full control effect; nearly all actives have a fitted effect of over 45% in size
# An asterisk follows results filed as active; ? = inconclusive; / = not tested or not shown; [ ] = another dose, or the depositor's remark.
SMILES,MARV entry inh,Shiga inhibitor,HCV inhibitor,Cycloheximide cs,LASV entry inh,FMDV inh
Cc1cccc(C)c1NC(=O)CN(C)C(=O)c1ccc(COc2ccccc2)cc1,0.9%,40.1,?,19.8*,-16.8%,19.8%
Nc1nc2ccccc2n1C(=O)c1cccs1,?,91.3*,-0.3%,50.6*,?,11.7%
COc1ccc(NC(=O)Cn2c(=O)c3cccn3c3ccccc32)cc1Cl,/,/,/,/,?,-20.9%
Cc1c2cnn(CC(=O)Nc3ccc(F)cc3F)c(=O)c2c(C)n1Cc1cccc(Cl)c1,20.6%[46.1 µM],/,/,/,22.4%[46.1 µM],?
CC(=O)N[C@@H](CC(C)C)C(=O)N[C@@H](CCCNC(=N)N)C(=O)N[C@@H](Cc1cnc[nH]1)C(=O)N[C@@H](Cc1ccc(O)cc1)C(=O)N[C@@H](CC(C)C)C(=O)N[C@@H](CC(N)=O)C(=O)N[C@@H](CC(C)C)C(=O)N[C@@H](CC(C)C)C(=O)N[C@H](C(=O)N[C@@H](CCCNC(=N)N)C(=O)N[C@@H](CCC(N)=O)C(=O)N[C@@H](CCCNC(=N)N)C(=O)N[C@@H](Cc1ccc(O)cc1)C(N)=O)[C@@H](C)O,/,9.9,/,-2.8,/,/
CCOC(=O)C1(CC2CC2)CCN(Cc2cn[nH]c2-c2cccc(F)c2)CC1,/,20.0,?,-2.6,/,-17.1%
O=S1(=O)CC(O)C(NCc2ccco2)C1 (stereo not drawn),4.9%,-28.2,5.1%,0.7,0.0%,0.0%
Cc1ccc(NC(=S)NC(=O)C2CC2)cc1Cl,/,52.9*,-10.4%,28.1*,/,31.8%
CC1(C)CCC2=C(O1)c1ccccc1C(=O)C2=O,12.6µM*,/,/,/,/,?
COc1cccc(/C=N/NC(=S)NCc2ccco2)c1OC,-2.4%[46.1 µM],9.5,-18.1%,8.8,?,3.6%
CC1CCN(S(=O)(=O)c2ccc3c(c2)N(CC(=O)NCCN(C)C)C(=O)CS3)CC1,4.0%[46.1 µM],/,/,/,/,-12.2%
CCOC(=O)c1sc(=N)n(-c2ccc(OC)cc2)c1C,13.9%,101.9,-29.3%,27.9*,?,34.0%
CC(C)Cn1c(CCNC(=O)c2ccco2)nc2ccccc21,/,116.6,?,31.4*,/,6.3%
CCOc1ccc(/C=N/Nc2cc(C)nc(N3CCOCC3)n2)cc1,15.8%[46.1 µM],35.2,0.7%,-1.5,?,-7.0%
N#Cc1c(NC(=O)c2ccncc2)sc2c1CCC2,6.6%,47.4*,-12.2%,16.8*,-2.9%,30.4%
O=C(Nc1ccc2c(c1)OCCO2)c1cccnc1,?,58.7*,6.4%,24.7*,?,69.9%
O=C(O)CSCC(=O)Nc1ccc(Cl)cc1C(F)(F)F,13.7%[46.1 µM],-5.7,4.1%,-3.5,-8.0%[46.1 µM],6.6%
O=C(CN1CCCc2ccccc21)N/N=C/c1ccccc1O,?,-11.6,?,6.8,?,0.0%
Cc1ccc2nc(-c3ccc(F)cc3)c(Cc3ccccn3)n2c1,/,/,/,/,/,18.3%
COc1ccc(CNS(=O)(=O)CCNC(=O)c2cccc(OC)c2)cc1,15.9%,/,2.5%,/,-2.1%,-14.0%
CC1=Nn2c(nc3sc4c(c3c2=O)CCCC4)SC1,?,56.6,-15.7%,23.9*,12.5%,43.3%
C=CCC1(CC=C)CCCN1C(=O)c1cc(COc2ccc(C)nc2)on1,/,78.3*,0.794µM*,21.3*,/,?
CCOC(=O)c1nc(-c2ccccc2)sc1C(C)=O,3.9%,14.8,-8.9%,20.3*,12.0%,8.9%
Cc1ccccc1CN1c2ccccc2-c2nc(SCC(=O)c3ccc(Cl)cc3)ncc2S1(=O)=O,/,/,/,/,17.8%[46.1 µM],1.8%
O=C(Cn1c(=O)nc(-c2ccccc2)c2cc(Cl)ccc21)NCc1ccccc1,/,/,/,/,-8.6%[46.1 µM],14.1µM*
SMILES,MARV entry inh,Shiga inhibitor,HCV inhibitor,Cycloheximide cs,LASV entry inh,FMDV inh
CC(C)C(=O)N1CCN(c2ccc(NC(=O)c3ccc([N+](=O)[O-])o3)cc2Cl)CC1,?,-39.5,10µM*,-13.4,?,25.1µM*
COc1ccc(-c2csc(NC(=O)CSCC(=O)Nc3cc(C)on3)n2)cc1OC,?,/,?,/,?,-28.6%
Cc1cccc(-n2ncc3c2CCCC3NC(=O)c2ccc[n+]([O-])c2)c1C (stereo not drawn),/,-4.5,12.6µM*,-2.4,/,-25.7%
COc1ccc(C(=O)Nc2nc3cc4c(cc3s2)OCCO4)c(OC)c1,/,80.5*,?,23.5*,/,?
O=C(O)CC(NS(=O)(=O)c1cccc2nsnc12)c1ccc(F)cc1 (stereo not drawn),0.5%,20.6,-1.2%,-1.2,4.4%,-23.8%
CCC(=O)Nc1nc2ccccc2n1Cc1ccccc1Cl,/,-3.4,?,0.7,/,-19.9%
COc1ccc(C(=O)NN/C(C)=C/C(=O)C(F)(F)C(F)(F)C(F)(F)F)cc1,?,43.7*,35.2%,21.9*,-6.8%,-18.5%
Cc1ccc(OCc2cc(C(=O)N3CCN(c4ccccc4)CC3)no2)cc1C,1.0%,59.2*,-5.2%,40.9*,-27.4%,17.6%
